Records with an inconclusive call do not appear. Calls of active or inactive are those of the source. Calls come from the whole dose curve; as a rule, active = well fitted inhibition curve with a large enough effect; inconclusive = small, poorly fitted or top-dose-only effect; inactive = flat fitted curve, though single readings scatter.
Columns and labels:
[1] = biological target: Glutathione peroxidase 1 (Homo sapiens) (UniProt P07203); experiment: Primary qHTS Assay for Inhibitors of Recombinant Selenoprotein Glutathione Peroxidase 1 (GPX1) (AID 1845191); note: nearly all actives have a fitted effect of over 65% in size
Chain of Glutathione peroxidase 1 (Homo sapiens) (P07203 whole entry, looked up): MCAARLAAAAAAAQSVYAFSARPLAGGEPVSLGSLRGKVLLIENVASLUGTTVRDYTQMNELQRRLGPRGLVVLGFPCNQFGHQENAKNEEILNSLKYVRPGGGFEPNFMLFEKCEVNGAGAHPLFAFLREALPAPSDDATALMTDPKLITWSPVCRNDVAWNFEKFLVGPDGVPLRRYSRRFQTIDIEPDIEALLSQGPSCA
Method in brief: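 GR-coupled readout: NADPH consumption tracked by fluorescence, ex 340/em 450 nm, at t=0 and after 15 min at RT. Final mix 10 nM GPX1, 1 mM GSH, 0.5 mM CHP, 0.5 mM NADPH, 100 nM GR, 0.01% BSA, following 30 min enzyme–compound preincubation.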

[2] = biological target: Phospholipid hydroperoxide glutathione peroxidase GPX4 (Homo sapiens) (UniProt P36969); experiment: Primary qHTS Assay for Inhibitors of Recombinant Selenoprotein Glutathione Peroxidase 4 (GPX4) (AID 1845192); note: nearly all actives have a fitted effect of over 65% in size; for activity change, negative = inhibition: series mostly up to about 50 µM; % is set by controls: 0 for no effect and ±100 for the full control effect
Chain of Phospholipid hydroperoxide glutathione peroxidase GPX4 (Homo sapiens) (P36969 whole entry, looked up): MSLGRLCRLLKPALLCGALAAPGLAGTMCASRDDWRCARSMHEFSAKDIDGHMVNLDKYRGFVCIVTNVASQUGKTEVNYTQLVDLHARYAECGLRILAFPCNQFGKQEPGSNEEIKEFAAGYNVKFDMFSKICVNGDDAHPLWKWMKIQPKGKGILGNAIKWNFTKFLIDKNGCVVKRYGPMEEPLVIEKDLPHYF
Method in brief: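 Steps: GPX4 plus compound, 30 min RT; add GR/GSH/NADPH master mix; start with cumene hydroperoxide; read 340/450 nm fluorescence at 0 and 15 min. Finals were 200 nM GPX4, 1 mM GSH, 0.5 mM CHP, 0.5 mM NADPH, 100 nM GR.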

[3] = biological target: Luciferin 4-monooxygenase (Photinus pyralis) (UniProt P08659); experiment: Primary firefly luciferase (FLuc) qHTS assay for identification of artifact compounds. (AID 1845220); note: nearly all actives have a fitted effect of over 60% in size;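 for activity change, negative = inhibition: series mostly up to about 54 µM; plate controls were DMSO vehicle for no effect and no enzyme for full effect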
Method in brief: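 Titrated compounds were incubated 15 min at RT, protected from light, with luciferin and ATP at 10 uM; reaction started with 10 nM FLuc, luminescence imaged at 5 min, and concentration-response fitted by Hill equation.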

CC1(CO)CC(O)C2(C)CCC3(C)C(=CCC4C5(C=O)CCC(OC6OC(C(=O)O)C(O)C(O)C6OC6OC(C(=O)O)C(O)C(O)C6O)C(C)(C)C5CCC43C)C2C1 (stereo not given)
inactive: Potency [1] | Potency [2] | activity change, negative = inhibition [3] -10.9% [at 11.6 µM]

O=C(Nc1ccc(N2CCC(C(=O)N3CCOCC3)CC2)cc1)c1cnc(Oc2ccccc2)nc1
inactive: Potency [1] | Potency [2] | Potency [3]

COc1ccc(C(=O)CC(=O)O)c2c1C=CC(C)(C)O2
inactive: Potency [1] | Potency [2] | Potency [3]

COc1ccc(/C=C/C(N)=O)cc1OC
inactive: Potency [1] | Potency [2] | Potency [3]

CC(C)C1NC(=O)C2CCCN2C1=O (stereo not given)
inactive: Potency [1] | Potency [2] | Potency [3]

O=[N+]([O-])c1cc(Cl)ccc1S(=O)(=O)N1CCN(Cc2ccccc2)CC1
inactive: Potency [1] | Potency [2] | Potency [3]

C=C1C[C@H](O)[C@@H](O)[C@@]2(C)C1[C@@H](O)[C@H]1OC(=O)C3[C@@H](C)[C@@H](O)[C@H](O)C2[C@]31C (stereo not given in full)
inactive: Potency [1] | Potency [2] | Potency [3]

C[C@]12CCC[C@](C)(C(=O)O)C1[C@@H](O)[C@@H](O)C13CC(CCC12)C(CO)(O[C@@H]1O[C@H](CO)[C@@H](O)[C@H](O)[C@H]1O)C3 (stereo not given in full)
inactive: Potency [1] | Potency [2] | Potency [3]

C=CC(C)(O)C1CC2C3(C)CCCC(C)(C)C3C(O)C(O)C2(C)O1 (stereo not given)
inactive: Potency [1] | Potency [2] | Potency [3]

COC(=O)C1=CO[C@@H](O[C@@H]2O[C@H](CO)[C@@H](O)[C@H](O)[C@H]2O)[C@@H]2[C@@H](C(=O)O)CC[C@H]12
inactive: Potency [1] | Potency [2] | Potency [3]
